Results published in PubChem BioAssay AID651635 (National Center for Advancing Translational Sciences (NCATS), 2012).
About 1,900 (0.47%) of roughly 400,000 compounds were called active. About 14% were inconclusive and are not listed. The entries come from a sample that favours actives as a whole. Unmarked numbers belong to inactive results. The call rests on the fitted dose curve; in most records, active means well fitted cell-killing curve with a large enough effect; inconclusive means small, poorly fitted or top-dose-only effect, or effect the other way; inactive means no such curve, though single readings can be large or run the other way.

test: Viability Counterscreen for Primary qHTS for Inhibitors of ATXN expression; conditions: S2 cells (HEK-293 line with an ATXN2-luciferase reporter) viability, CellTiter-Fluor protease fluorescence, 24 h; series mostly up to 56.7 µM; activity change, negative = cytotoxicity: at the top concentration; further: nearly all actives have a fitted effect of over 40% in size
Potency means the concentration at half of the fitted maximal effect.

SMILES | activity change, negative = cytotoxicity | Potency
CCOC(=O)c1ccn(S(=O)(=O)c2ccc(C)cc2)c1-c1ccccc1 | -16% | 
c1ccc(CN2CCN(Cc3ccc4c(c3)CN(Cc3c[nH]c5ccccc35)CCO4)CC2)nc1 | -13.5% | 
COc1ccccc1-c1ccnc(-n2ncc(C(=O)NCCCN3CCOCC3)c2C)n1 | -0.273% | 
Cc1cc(C)c2oc(C(=O)Nc3ccc(S(=O)(=O)N4CCCCCC4)cc3)cc(=O)c2c1 | -26.3% | 
CCOc1ccccc1C(=O)Nc1ccc(S(=O)(=O)N2CCCCC2c2cccnc2)cc1 (stereo not given) | -18% | 
COc1ccccc1C(=O)N[C@@H]1c2ccccc2C2(CCN(C(=O)c3csnn3)CC2)[C@H]1OC | -12.9% | 
CC[C@H](C)CCCCC(=O)N[C@@H](CCN)C(=O)N[C@H](C(=O)N[C@@H](CCN)C(=O)N[C@H]1CCNC(=O)[C@@H]([C@H](C)O)NC(=O)[C@H](CCN)NC(=O)[C@H](CCN)NC(=O)[C@H](CC(C)C)NC(=O)[C@@H](CC(C)C)NC(=O)[C@H](CCN)NC1=O)[C@@H](C)O | -16% [at 25.4 µM] | 
CCOC(=O)[C@]12CCC=C1N(Cc1ccco1)C(=O)[C@H](CC(=O)NCc1cccc(C(F)(F)F)c1)C2 | -31.8% | 
COC(=O)c1ccccc1-c1cc(C)cc2c1OC(CNC(=O)C1CCOC1)C2 (stereo not given) | -11.1% | 
O=C(CCl)Nc1ccc(Sc2ccc(NC(=O)CCl)cc2)cc1 |  | 11.2 µM (active)
CCOc1ccc(N2CC(c3nc4ccccc4n3CCOc3ccc(OC)cc3)CC2=O)cc1 (stereo not given) |  | inactive
C=CCC[C@@H](Cc1ccc(F)cc1)C(=O)OC[C@H](Cc1c[nH]c2ccccc12)NC(=O)[C@@H](CC=C)CC(=O)N(CCO)Cc1ccccc1 |  | 5.62 µM (active)
O=C(c1ccccc1)N1CCN(C(=O)c2cc3nc(-c4ccccc4)cc(C(F)(F)F)n3n2)CC1 | -32.8% | 
O=C(NN=Cc1ccc([N+](=O)[O-])cc1)C1CC1 | -5.43% | 
O=C1CCNCCN1[C@H](CO)Cc1ccccc1 | -14.8% | 
O=C(CSc1ncn[nH]1)Nc1ccc(Br)cc1Br | -18.1% | 
CC(C)(CCl)C(=O)Nc1ccc(Sc2ccc(F)cc2)cc1 | -39% | 
COc1cc(=O)n2c(c1C(=O)NC(C)c1ccco1)CCN(C(=O)c1cn3ccc(C)cc3n1)CC2 (stereo not given) | -5.3% | 
O=C(Nc1ccc(Cl)cc1)C1Cc2c(-c3ccc4c(c3)OCO4)ccnc2O1 (stereo not given) | -25.3% | 
CCCCOC(=O)/C(C#N)=C/c1ccc(-c2cccc(C(F)(F)F)c2)o1 | -14.9% | 
COc1cc(Cn2c3ccc(NC(=O)CC(C)c4ccccc4)cc3c(=O)n2C)ccc1F (stereo not given) | -29.6% | 
CCCCOCCOC(=O)c1cccnc1 | -20% | 
CC(C)(C)OC(=O)N1CCN(C(=O)c2[nH]c(C(F)(F)F)nc2-c2ccccc2)CC1 | 6.95% | 
CC(C)N=C1CCCC1C(=S)SSC(=S)C1CCCC1=NC(C)C (stereo not given) |  | 0.282 µM (active)
CCc1nc2c(OCc3ccc(Cl)cc3Cl)cccn2c1N(C)C(=O)C(C)C |  | 22.4 µM (active)
NC(=O)CSc1oc(-c2cccs2)nc1S(=O)(=O)c1ccccc1 | -24.8% | 
O=C(CN1C(=O)COc2ccc(S(=O)(=O)N3CCCCCC3)cc21)N1CCN(c2cccc(C(F)(F)F)c2)CC1 | 11.2% | 
C=CC[C@@H](CC(=O)N[C@H](CO)Cc1ccccc1)C(=O)N[C@H](C)COC(=O)[C@@H](CC=C)Cc1ccc(F)cc1 | -42.4% | 

SMILES | activity change, negative = cytotoxicity | Potency
O=[N+]([O-])c1ccc(C=Nc2ccc(Cl)cc2Cl)s1 |  | 11.2 µM (active)
O=S(O)CNc1ccc(S(=O)(=O)c2ccc(NCS(=O)O)cc2)cc1 | -5.35% | 
C=CCC[C@H](Cc1ccc(F)cc1)C(=O)OC[C@@H](NC(=O)[C@@H](CC=C)CC(=O)N[C@H](CO)Cc1ccccc1)C(C)(C)C |  | 31.6 µM (active)
c1ccc(C[C@H]2CNCCN2CCC23CC4CC(CC(C4)C2)C3)cc1 |  | 31.6 µM (active)
CO/N=C(/C(=O)N[C@@H]1C(=O)N2C(C(=O)O)=C(Cn3nnc(C)n3)CS[C@H]12)c1csc(N)n1 | -4.23% | 
COC(=O)c1ccccc1C(=O)NCc1nc(N2CCCC2)c2cccc(C)c2n1 | -14.5% | 
CC1(C)[C@H](O[C@H]2O[C@H](C(=O)O)[C@@H](O)[C@H](O)[C@H]2O[C@@H]2O[C@H](C(=O)O)[C@@H](O)[C@H](O)[C@H]2O)CC[C@@]2(C)[C@H]1CC[C@]1(C)[C@H]2C(=O)C=C2[C@H]3C[C@@](C)(C(=O)O)CC[C@]3(C)CC[C@]21C | -18.3% | 
COc1cc(NC(=O)c2[nH]cnc2C(N)=O)cc(C(=O)Nc2cccc(C(F)(F)F)c2)c1 |  | 10 µM (active)
OCC1CCCN(c2nc3cc4c(cc3cc2CNCc2cccs2)OCO4)C1 (stereo not given) | -16.8% | 
COc1cc(OC)cc(C(=O)Nc2ccc3nc(Nc4cccc(C(F)(F)F)c4)cc(C)c3c2)c1 | 8.18% | 
O=C(NCC(c1ccc2c(c1)OCO2)N1CCN(c2ccccc2)CC1)C(=O)Nc1ccccc1F (stereo not given) | 1.03% | 
C=CC[C@@H](CC(=O)N[C@@H](CO)Cc1ccccc1)C(=O)NCCOC(=O)[C@@H](CC=C)CC(=O)OC(C)(C)C | -17.6% | 
Nc1cccc(OCCCCCOc2cccc(N)c2)c1 | -35% | 
CCc1noc(C)c1C(=O)NCCN1Cc2cc(OC)ccc2OC(CC)C1 (stereo not given) | -3.48% | 
CC(=O)O[C@H]1CC[C@@]2(C)C(=CC[C@@H]3[C@@H]2CC[C@]2(C)C(c4cccnc4)=CC[C@@H]32)C1 | -2.28% | 
CCCCOc1ccc(CN2C(=O)C(=O)c3cc(Br)cc(C)c32)cc1OC |  | 25.1 µM (active)
CN(C)CCN1CCN(c2cc(-c3cccc(Cl)c3)nc3ccnn23)CC1 | -1.53% | 
O=c1ccc2c(-c3ccccc3S(=O)(=O)O)c3ccc(O)c(O)c3oc-2c1O |  | 10 µM (active)
COCCCNC(=S)N(Cc1ccccc1)Cc1ccc(F)cc1 | -7.99% | 
CCOC(=O)[C@]12CCCC=C1N(Cc1cccc3ccccc13)C(=O)[C@H](CC(=O)NCC13CC4CC(CC(C4)C1)C3)C2 | -27.9% | 
CCCNC(=O)c1cc2c(c(-c3cccc(-c4ccc(C#N)cc4)c3)n1)[C@@H](CCO)N(C(=O)CC)C2 | -27.1% | 
O=C(CCc1ccc(O)cc1)NN=Cc1cc(Br)ccc1O | -7.67% | 
COc1ccc(C2OC(CCc3ccccc3)Cc3[nH]c(=S)[nH]c(=O)c32)cc1 (stereo not given) | -35.3% | 
CN1CCCCCC1C(=O)NCCN1Cc2ccccc2OC(c2ccsc2)C1 (stereo not given) | -11.5% | 
CCCCNC(=O)C(C)N(CCN(C)C)C(=O)CCCCCN1C(=O)NC(c2ccc(Cl)cc2)C(C(=O)OCc2ccccc2)=C1C (stereo not given) |  | 22.4 µM (active)
CCOC(=O)Cc1ccc(NC(=O)Nc2c[nH]c(=O)[nH]c2=O)cc1 | -20.1% | 
CCOc1ccc(C(=O)Nc2ccc3nc4c(c(Nc5ccccc5OC)c3c2)CCCC4)cc1 |  | 14.1 µM (active)
